# Results filed as inconclusive are left out. Calls of active or inactive are those of the source. Rule for the calls: active = hit-call score of the fitted dose curve at least 0.9, where 1 is the maximum; inconclusive = response in the unintended direction; inactive = score below 0.9.
# What was measured:
# [1] = target: human Matrix Metalloproteinase-9 (MMP9), MMP9 (gene 4318) (UniProt P14780); assay: NVS_ENZ_hMMP9: NovaScreen (NVS) Enzymatic Assay for human Matrix Metalloproteinase-9 (MMP9) (AID 2283190);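 note: cell-free recombinant MMP9 protease activity read by fluorescent substrate signal; active means inhibition seen as loss of fluorescence signal versus DMSO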
# How it was run: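 Cell-free recombinant MMP9 enzyme activity measured by fluorescence intensity 1 h after dosing. Primary screen in duplicate at 25 uM, actives followed in concentration series; loss of signal relative to DMSO.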
# [2] = target: human Phosphodiesterase 5 (PDE5), PDE5A (gene 8654) (UniProt O76074); assay: NVS_ENZ_hPDE5: NovaScreen (NVS) Enzymatic Assay for human Phosphodiesterase 5 (PDE5) (AID 2283194)
# How it was run: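 Recombinant human PDE5 with specific substrate, read 1 h after dosing by fluorescence with electrophoretic mobility-shift separation of substrate and product. Initial single-concentration duplicate screen at 25 uM, actives followed in concentration series; loss of activity versus DMSO.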
# [3] = target: human Protein Tyrosine Phosphatase Non-receptor Type 9 (PTPN9), PTPN9 (gene 5780) (UniProt P43378); assay: NVS_ENZ_hPTPN9: NovaScreen (NVS) Enzymatic Assay for human Protein Tyrosine Phosphatase Non-receptor Type 9 (PTPN9) (AID 2283209)
# How it was run: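 Sf9-expressed enzyme in a cell-free assay, fluorescence read 1.33 h after dosing with mobility-shift separation of substrate and product. Tested at 25 uM in duplicate, then up to 50 uM; signal loss versus DMSO.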
# [4] = target: human Phosphodiesterase 10 (PDE10), PDE10A (gene 10846) (UniProt Q9Y233); assay: NVS_ENZ_hPDE10: NovaScreen (NVS) Enzymatic Assay for human Phosphodiesterase 10 (PDE10) (AID 2283195)
# How it was run: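 PDE10A, cell-free; 1 h incubation; fluorescence intensity + electrophoretic mobility shift separating substrate/product; DMSO = baseline; 25 uM duplicate primary, CRC up to 50 uM.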
# [5] = target: human Phosphoinositide 3-kinase alpha (PI3Ka), PIK3CA (gene 5290) (UniProt P42336); assay: NVS_ENZ_hPI3Ka: NovaScreen (NVS) Enzymatic Assay for human Phosphoinositide 3-kinase alpha (PI3Ka) (AID 2283196)
# How it was run: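 Recombinant human PI3Kα with fluorescent substrate, 1 h, product separated by electrophoretic mobility shift; 25 uM duplicate screen, hits (e.g., 30% inhibition) retested singly up to 50 uM; loss of signal vs DMSO.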
# [6] = target: Tyrosine-protein phosphatase non-receptor type 12 (Homo sapiens) (UniProt Q05209); assay: NVS_ENZ_hPTPN12: NovaScreen (NVS) Enzymatic Assay for human Protein Tyrosine Phosphatase Non-receptor Type 12 (PTPN12) (AID 2283204)
# How it was run: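 Single-concentration duplicates (25 uM) preceded singleton concentration-response up to 50 uM for chemicals passing threshold. Cell-free recombinant PTPN12 activity was read 1.33 h after dosing via fluorescence after mobility-shift separation; loss of signal versus DMSO.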
# [7] = target: human Protein Phosphatase, Mg2+/Mn2+ Dependent 1A (PPM1A), PPM1A (gene 5494) (UniProt P35813); assay: NVS_ENZ_hPPM1A: NovaScreen (NVS) Enzymatic Assay for human Protein Phosphatase, Mg2+/Mn2+ Dependent 1A (PPM1A) (AID 2283198)
# How it was run: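 Cell-free recombinant PPM1A phosphatase assay with fluorescent substrate, read 1 h after dosing by electrophoretic mobility shift. Chemicals screened in duplicate at 25 uM, then in concentration-response up to 50 uM; loss of activity versus DMSO.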
# [8] = target: human Phosphodiesterase 4A1 (PDE4A1), PDE4A (gene 5141) (UniProt P27815); assay: NVS_ENZ_hPDE4A1: NovaScreen (NVS) Enzymatic Assay for human Phosphodiesterase 4A1 (PDE4A1) (AID 2283191)
# How it was run: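 Cell-free recombinant human PDE4A1 with fluorescent substrate; product separated by electrophoretic mobility shift, 1 h. Screened at 25 uM, then up to 50 uM in concentration-response; loss of signal fitted against DMSO.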
# [9] = target: cAMP-dependent protein kinase catalytic subunit alpha (Homo sapiens) (UniProt P17612); assay: NVS_ENZ_hPKA: NovaScreen (NVS) Enzymatic Assay for human Protein Kinase A (PKA) (AID 2283192)
# How it was run: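 Recombinant human PKA with specific fluorescent substrate, product separated by electrophoretic mobility shift, read 1 h after dosing. Primary screen at 25 uM in duplicate; actives then run in concentration-response up to 50 uM, activity relative to DMSO.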
# [10] = target: Serine/threonine-protein phosphatase PP1-alpha catalytic subunit (Homo sapiens) (UniProt P62136); assay: NVS_ENZ_hPPP1CA: NovaScreen (NVS) Enzymatic Assay for human Protein Phosphatase 1 Aatalytic subunit Alpha (PPP1CA) (AID 2283200)
# How it was run: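 Recombinant enzyme activity read by fluorescence with electrophoretic mobility shift separating substrate from product, 1.33 h after dosing; loss of signal vs DMSO baseline. Primary screen in duplicate at 25 uM; actives retested in concentration-response up to 50 uM.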
# [11] = target: human Protein Tyrosine Phosphatase Non-receptor Type 4 (PTPN4), PTPN4 (gene 5775) (UniProt P29074); assay: NVS_ENZ_hPTPN4: NovaScreen (NVS) Enzymatic Assay for human Protein Tyrosine Phosphatase Non-receptor Type 4 (PTPN4) (AID 2283208)
# How it was run: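 Cell-free assay of PTPN4 expressed in Sf9 cells, using a fluorescent substrate with product separated by mobility shift; read 1.33 h after dosing. Single-point screen at 25 uM, then concentration-response up to 50 uM. Loss of signal relative to DMSO.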
# [12] = target: human Protein Tyrosine Phosphatase Receptor Type F (PTPRF), PTPRF (gene 5792) (UniProt P10586); assay: NVS_ENZ_hPTPRF: NovaScreen (NVS) Enzymatic Assay for human Protein Tyrosine Phosphatase Receptor Type F (PTPRF) (AID 2283213)
# How it was run: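 Cell-free fluorescence enzyme assay with recombinant protein and substrate; product separated by electrophoretic mobility shift. Read 1 h after dosing, single 25 uM duplicate screen, then concentration-response up to 50 uM; loss of signal vs DMSO.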
# [13] = target: human Mitogen- and Stress-activated Protein Kinase-1 (Msk1), RPS6KA5 (gene 9252) (UniProt O75582); assay: NVS_ENZ_hMsk1: NovaScreen (NVS) Enzymatic Assay for human Mitogen- and Stress-activated Protein Kinase-1 (Msk1) (AID 2283187)
# How it was run: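 Recombinant kinase with fluorescent substrate; product separated by electrophoretic mobility shift, read 1 h after dosing. Screened in duplicate at 25 uM; hits (e.g. ≥30% inhibition) tested in concentration–response up to 50 uM. DMSO baseline.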
# [14] = target: Tyrosine-protein phosphatase non-receptor type 11 (Homo sapiens) (UniProt Q06124); assay: NVS_ENZ_hPTPN11: NovaScreen (NVS) Enzymatic Assay for human Protein Tyrosine Phosphatase Non-receptor Type 11 (PTPN11) (AID 2283202)
# How it was run: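 Recombinant human PTPN11 activity on a fluorescent substrate, with substrate/product separated by electrophoretic mobility shift; read 0.5 h after dosing, loss of signal vs DMSO. Duplicate 25 uM screen, then concentration-response up to 50 uM.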
# [15] = target: Tyrosine-protein phosphatase non-receptor type 13 (Homo sapiens) (UniProt Q12923); assay: NVS_ENZ_hPTPN13: NovaScreen (NVS) Enzymatic Assay for human Protein Tyrosine Phosphatase Non-receptor Type 13 (PTPN13) (AID 2283205)
# How it was run: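 Cell-free assay of recombinant human PTPN13 with a fluorescent substrate, product separated by electrophoretic mobility shift and read 0.5 h after dosing. Primary screen at 25 uM in duplicate, then concentration-response up to 50 uM. Loss of signal fitted against DMSO.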
# [16] = target: human Protein Tyrosine Phosphatase Non-receptor Type 6 (PTPN6), PTPN6 (gene 5777) (UniProt P29350); assay: NVS_ENZ_hPTPN6: NovaScreen (NVS) Enzymatic Assay for human Protein Tyrosine Phosphatase Non-receptor Type 6 (PTPN6) (AID 2283210)
# How it was run: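 Cell-free assay with recombinant PTPN6 expressed in SF9 cells, fluorescent substrate, product separated from substrate by electrophoretic mobility shift; read 1.33 hours after dosing. Primary screen in duplicate at 25 uM, actives retested in concentration series; DMSO baseline.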
# [17] = target: human Protein Tyrosine Phosphatase Non-receptor Type 1 (PTPN1), PTPN1 (gene 5770) (UniProt P18031); assay: NVS_ENZ_hPTPN1: NovaScreen (NVS) Enzymatic Assay for human Protein Tyrosine Phosphatase Non-receptor Type 1 (PTPN1) (AID 2283201)
# How it was run: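 Cell-free fluorogenic-substrate activity assay on recombinant enzyme, read 1.33 h after dosing by fluorescence and electrophoretic mobility shift; loss of signal vs DMSO baseline. Primary screen in duplicate at 25 uM, hits then run in concentration-response up to 50 uM.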
# [18] = target: human Protein Tyrosine Phosphatase Receptor Type B (PTPRB), PTPRB (gene 5787) (UniProt P23467); assay: NVS_ENZ_hPTPRB: NovaScreen (NVS) Enzymatic Assay for human Protein Tyrosine Phosphatase Receptor Type B (PTPRB) (AID 2283211)
# How it was run: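 Recombinant human PTPRB with a fluorescent substrate, product separated by electrophoretic mobility shift; read 1 h after dosing. Primary screen in duplicate at 25 uM; actives then retested in concentration series; loss of signal versus DMSO.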
# [19] = target: Tyrosine-protein phosphatase non-receptor type 14 (Homo sapiens) (UniProt Q15678); assay: NVS_ENZ_hPTPN14: NovaScreen (NVS) Enzymatic Assay for human Protein Tyrosine Phosphatase Non-receptor Type 14 (PTPN14) (AID 2283206)
# How it was run: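 Cell-free recombinant human PTPN14 with fluorescent substrate, read 0.5 h after dosing by fluorescence and electrophoretic mobility shift separating substrate from product. Primary screen at 25 uM in duplicate; hits run to 50 uM maximum; loss of signal versus DMSO.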
# human Phosphodiesterase 10 (PDE10), PDE10A (gene 10846), sequence (Q9Y233 whole entry, looked up): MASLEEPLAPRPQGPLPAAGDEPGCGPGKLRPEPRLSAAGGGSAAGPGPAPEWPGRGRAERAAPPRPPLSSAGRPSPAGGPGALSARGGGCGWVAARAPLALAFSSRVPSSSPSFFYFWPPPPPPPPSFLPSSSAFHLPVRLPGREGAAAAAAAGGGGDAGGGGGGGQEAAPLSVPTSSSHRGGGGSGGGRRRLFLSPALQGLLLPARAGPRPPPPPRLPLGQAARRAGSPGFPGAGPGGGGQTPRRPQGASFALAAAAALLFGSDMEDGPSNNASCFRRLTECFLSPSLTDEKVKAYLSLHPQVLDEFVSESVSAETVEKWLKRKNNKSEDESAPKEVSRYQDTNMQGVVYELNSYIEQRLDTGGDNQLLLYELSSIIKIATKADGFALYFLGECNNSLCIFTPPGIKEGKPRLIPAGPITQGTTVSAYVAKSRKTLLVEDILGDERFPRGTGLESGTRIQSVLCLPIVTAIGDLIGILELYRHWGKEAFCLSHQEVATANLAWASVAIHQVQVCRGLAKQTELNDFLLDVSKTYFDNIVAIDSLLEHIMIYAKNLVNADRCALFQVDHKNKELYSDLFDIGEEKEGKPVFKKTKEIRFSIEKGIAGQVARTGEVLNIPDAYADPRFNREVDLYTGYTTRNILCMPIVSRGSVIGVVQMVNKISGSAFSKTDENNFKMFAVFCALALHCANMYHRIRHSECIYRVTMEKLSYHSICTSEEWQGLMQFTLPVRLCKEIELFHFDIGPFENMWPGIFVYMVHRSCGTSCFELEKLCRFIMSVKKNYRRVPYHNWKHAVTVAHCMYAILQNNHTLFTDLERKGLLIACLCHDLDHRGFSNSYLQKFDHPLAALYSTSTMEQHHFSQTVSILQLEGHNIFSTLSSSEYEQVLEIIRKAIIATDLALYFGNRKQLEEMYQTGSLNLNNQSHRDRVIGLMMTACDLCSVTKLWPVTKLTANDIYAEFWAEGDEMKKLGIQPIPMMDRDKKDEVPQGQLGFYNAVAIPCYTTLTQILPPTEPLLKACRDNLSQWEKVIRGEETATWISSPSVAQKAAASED
# human Protein Tyrosine Phosphatase Non-receptor Type 4 (PTPN4), PTPN4 (gene 5775), sequence (P29074 whole entry, looked up): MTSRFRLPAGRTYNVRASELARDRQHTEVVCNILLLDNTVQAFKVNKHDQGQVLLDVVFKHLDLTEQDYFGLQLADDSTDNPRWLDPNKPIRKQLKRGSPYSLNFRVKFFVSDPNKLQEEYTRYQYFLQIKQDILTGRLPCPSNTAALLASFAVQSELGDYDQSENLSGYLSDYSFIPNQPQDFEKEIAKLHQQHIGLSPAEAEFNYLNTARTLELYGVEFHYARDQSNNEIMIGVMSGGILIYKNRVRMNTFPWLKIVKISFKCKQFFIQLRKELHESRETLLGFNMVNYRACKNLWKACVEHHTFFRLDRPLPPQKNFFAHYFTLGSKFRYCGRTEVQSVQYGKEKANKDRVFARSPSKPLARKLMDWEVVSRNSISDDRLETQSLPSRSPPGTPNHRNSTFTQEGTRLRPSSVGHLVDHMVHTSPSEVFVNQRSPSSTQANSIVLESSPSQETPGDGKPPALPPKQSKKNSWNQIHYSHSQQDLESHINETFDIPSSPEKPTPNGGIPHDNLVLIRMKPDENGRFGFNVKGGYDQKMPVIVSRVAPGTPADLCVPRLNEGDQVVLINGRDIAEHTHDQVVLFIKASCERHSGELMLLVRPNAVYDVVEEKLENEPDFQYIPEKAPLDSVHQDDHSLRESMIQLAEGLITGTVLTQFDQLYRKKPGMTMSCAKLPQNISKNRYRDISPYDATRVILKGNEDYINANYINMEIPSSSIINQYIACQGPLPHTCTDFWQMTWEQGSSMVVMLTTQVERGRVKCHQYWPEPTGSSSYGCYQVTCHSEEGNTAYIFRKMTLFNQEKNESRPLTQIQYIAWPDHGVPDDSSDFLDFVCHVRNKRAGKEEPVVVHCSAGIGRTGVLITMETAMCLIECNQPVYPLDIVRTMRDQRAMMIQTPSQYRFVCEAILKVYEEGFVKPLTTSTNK
# Tyrosine-protein phosphatase non-receptor type 12 (Homo sapiens), sequence (Q05209 whole entry, looked up): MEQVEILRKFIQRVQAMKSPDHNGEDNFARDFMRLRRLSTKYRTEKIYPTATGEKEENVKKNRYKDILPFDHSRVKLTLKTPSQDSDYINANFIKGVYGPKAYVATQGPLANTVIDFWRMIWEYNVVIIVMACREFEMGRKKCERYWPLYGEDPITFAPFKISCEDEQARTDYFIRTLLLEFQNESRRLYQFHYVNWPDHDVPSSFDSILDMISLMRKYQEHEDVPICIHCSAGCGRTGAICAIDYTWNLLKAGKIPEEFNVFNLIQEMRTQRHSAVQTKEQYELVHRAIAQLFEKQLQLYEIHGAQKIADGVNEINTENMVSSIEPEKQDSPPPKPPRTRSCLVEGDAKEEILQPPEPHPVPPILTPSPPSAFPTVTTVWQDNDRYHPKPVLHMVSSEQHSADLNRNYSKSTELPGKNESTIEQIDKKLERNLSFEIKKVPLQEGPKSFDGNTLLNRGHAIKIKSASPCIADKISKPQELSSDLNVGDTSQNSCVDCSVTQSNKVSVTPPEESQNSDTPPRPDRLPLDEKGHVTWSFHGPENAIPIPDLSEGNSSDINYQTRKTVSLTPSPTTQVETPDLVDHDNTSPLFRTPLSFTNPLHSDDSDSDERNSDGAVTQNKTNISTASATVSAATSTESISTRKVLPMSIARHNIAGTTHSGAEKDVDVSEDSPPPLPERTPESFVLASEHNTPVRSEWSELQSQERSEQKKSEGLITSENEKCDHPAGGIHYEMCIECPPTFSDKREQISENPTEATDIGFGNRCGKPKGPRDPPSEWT
# human Protein Tyrosine Phosphatase Receptor Type F (PTPRF), PTPRF (gene 5792), sequence (P10586 whole entry, looked up): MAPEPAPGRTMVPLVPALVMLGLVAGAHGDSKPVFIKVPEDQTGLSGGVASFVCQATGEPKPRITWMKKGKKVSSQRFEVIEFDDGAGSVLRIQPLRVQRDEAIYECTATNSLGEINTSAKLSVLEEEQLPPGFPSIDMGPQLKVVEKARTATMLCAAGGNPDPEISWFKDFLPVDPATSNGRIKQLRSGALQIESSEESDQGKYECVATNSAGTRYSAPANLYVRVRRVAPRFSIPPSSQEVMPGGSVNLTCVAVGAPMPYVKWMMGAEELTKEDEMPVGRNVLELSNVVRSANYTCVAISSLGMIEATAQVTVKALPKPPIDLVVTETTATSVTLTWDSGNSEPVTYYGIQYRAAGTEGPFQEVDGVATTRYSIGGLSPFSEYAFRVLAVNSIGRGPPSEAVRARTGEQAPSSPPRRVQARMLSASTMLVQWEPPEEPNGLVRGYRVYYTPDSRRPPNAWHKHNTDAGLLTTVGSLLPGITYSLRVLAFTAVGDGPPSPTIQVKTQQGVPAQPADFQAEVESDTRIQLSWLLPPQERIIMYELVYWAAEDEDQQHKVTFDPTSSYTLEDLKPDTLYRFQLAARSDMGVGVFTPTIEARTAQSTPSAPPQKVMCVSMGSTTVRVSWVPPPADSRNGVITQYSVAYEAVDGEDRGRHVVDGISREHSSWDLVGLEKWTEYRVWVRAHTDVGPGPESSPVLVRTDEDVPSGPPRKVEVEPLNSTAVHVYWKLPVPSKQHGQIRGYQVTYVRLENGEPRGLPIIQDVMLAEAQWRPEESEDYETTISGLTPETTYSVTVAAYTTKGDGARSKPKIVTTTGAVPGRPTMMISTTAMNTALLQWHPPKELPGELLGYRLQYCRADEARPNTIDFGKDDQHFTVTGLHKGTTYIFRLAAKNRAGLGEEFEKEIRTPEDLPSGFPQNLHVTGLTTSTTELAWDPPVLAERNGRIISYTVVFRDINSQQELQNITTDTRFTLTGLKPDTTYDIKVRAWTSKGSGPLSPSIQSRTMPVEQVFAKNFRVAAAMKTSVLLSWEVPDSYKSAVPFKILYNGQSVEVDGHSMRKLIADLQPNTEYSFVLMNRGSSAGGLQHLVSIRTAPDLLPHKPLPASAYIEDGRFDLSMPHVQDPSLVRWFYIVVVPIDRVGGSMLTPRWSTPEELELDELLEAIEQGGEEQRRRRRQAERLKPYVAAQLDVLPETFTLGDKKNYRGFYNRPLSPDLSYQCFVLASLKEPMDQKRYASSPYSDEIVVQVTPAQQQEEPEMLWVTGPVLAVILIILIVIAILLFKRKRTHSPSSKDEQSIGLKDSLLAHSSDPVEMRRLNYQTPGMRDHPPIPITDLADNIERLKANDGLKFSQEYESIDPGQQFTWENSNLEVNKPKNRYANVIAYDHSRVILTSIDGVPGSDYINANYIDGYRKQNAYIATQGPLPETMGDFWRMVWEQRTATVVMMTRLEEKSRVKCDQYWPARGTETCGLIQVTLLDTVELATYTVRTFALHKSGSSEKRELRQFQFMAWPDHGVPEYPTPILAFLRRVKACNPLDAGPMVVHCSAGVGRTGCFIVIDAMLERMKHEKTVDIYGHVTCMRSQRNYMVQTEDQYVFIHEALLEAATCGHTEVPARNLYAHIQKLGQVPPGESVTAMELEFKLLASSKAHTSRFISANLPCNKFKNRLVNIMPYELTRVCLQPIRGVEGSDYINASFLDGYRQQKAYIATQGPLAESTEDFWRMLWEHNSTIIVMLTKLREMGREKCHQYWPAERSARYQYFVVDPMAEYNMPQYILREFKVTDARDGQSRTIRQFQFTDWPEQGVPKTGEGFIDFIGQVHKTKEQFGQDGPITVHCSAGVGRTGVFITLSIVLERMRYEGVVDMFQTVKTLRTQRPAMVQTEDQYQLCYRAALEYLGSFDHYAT
# human Protein Tyrosine Phosphatase Non-receptor Type 1 (PTPN1), PTPN1 (gene 5770), sequence (P18031 whole entry, looked up): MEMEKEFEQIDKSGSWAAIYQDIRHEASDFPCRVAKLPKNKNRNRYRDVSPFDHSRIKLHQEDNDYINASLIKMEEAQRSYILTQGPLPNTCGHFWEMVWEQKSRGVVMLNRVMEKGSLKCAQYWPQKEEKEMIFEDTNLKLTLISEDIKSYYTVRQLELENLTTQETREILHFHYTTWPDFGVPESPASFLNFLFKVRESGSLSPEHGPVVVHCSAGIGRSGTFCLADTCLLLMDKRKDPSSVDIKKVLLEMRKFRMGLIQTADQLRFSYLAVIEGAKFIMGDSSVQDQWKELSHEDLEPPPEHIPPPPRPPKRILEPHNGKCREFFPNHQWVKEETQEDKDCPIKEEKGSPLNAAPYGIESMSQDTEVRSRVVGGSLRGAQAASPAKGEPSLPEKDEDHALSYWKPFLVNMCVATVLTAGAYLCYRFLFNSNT
compound,measurement,setting,value
Nc1ccccc1N,outcome,[1],inactive
same,AC50,[2],18.1 µM (active)
same,AC50,[3],9.86 µM (active)
Cc1nc(-c2ccc3c(c2)CCN(CCC2CCC(NC(=O)/C=C/c4ccc(F)cc4)CC2)CC3)no1 (stereo not given),outcome,[2],inactive
same,AC50,[4],3.71 µM (active)
same,outcome,[5],inactive
same,outcome,[6],inactive
CCNc1cccc(C)c1,outcome,[1],inactive
Cc1cc(NC(=O)C(=O)O)cc(C)c1Oc1ccc(O)c2c1CCC2,AC50,[2],8.94 µM (active)
same,outcome,[7],inactive
NS(=O)(=O)c1cc2c(cc1Cl)NCNS2(=O)=O,outcome,[1],inactive
same,outcome,[3],inactive
CNCc1cc(F)ccc1Oc1ccc(Cl)c(Cl)c1,outcome,[8],inactive
same,outcome,[4],inactive
O=C(OCCCCCOC(=O)c1ccccc1)c1ccccc1,outcome,[9],inactive
same,outcome,[7],inactive
same,outcome,[10],inactive
same,outcome,[11],inactive
same,outcome,[3],inactive
same,outcome,[12],inactive
CCCCc1ccc2c(n1)[C@@H](c1ccc(OC)cc1C[C@H](C)C(=O)O)[C@H](C(=O)O)[C@H]2c1ccc2c(c1)OCO2,outcome,[1],inactive
CC1=C(/C=C/C(C)=C/C=C/C(C)=C/CO)C(C)(C)CCC1,outcome,[13],inactive
same,outcome,[8],inactive
same,outcome,[2],inactive
O=C(N[C@@H](Cc1ccccc1)[C@@H](O)C(=O)N1C[C@@H](O)[C@@H](O)C1)c1cc2cc(Cl)ccc2[nH]1,outcome,[1],inactive
same,outcome,[8],inactive
same,outcome,[2],inactive
CCc1c(C(=O)NN2CCCCC2)nn(-c2ccc(Cl)cc2Cl)c1-c1ccc(Br)cc1,outcome,[13],inactive
same,outcome,[2],inactive
same,outcome,[5],inactive
same,outcome,[14],inactive
same,outcome,[6],inactive
same,AC50,[15],0.0976 µM (active)
same,outcome,[3],inactive
same,outcome,[16],inactive
same,outcome,[12],inactive
Cc1ccc(C)c(C)c1,outcome,[2],inactive
same,outcome,[16],inactive
CCCc1cc(=O)[nH]c(=S)[nH]1,AC50,[1],8.66 µM (active)
same,outcome,[15],inactive
Cc1cccc(C)c1O,outcome,[2],inactive
O=c1[nH]cc(F)c(=O)[nH]1,outcome,[2],inactive
same,outcome,[7],inactive
Cc1c(C(=O)O)c(O)cc2c1C(=O)c1c(O)c([C@@H]3O[C@H](CO)[C@@H](O)[C@H](O)[C@H]3O)c(O)c(O)c1C2=O,AC50,[1],4.45 µM (active)
same,outcome,[8],inactive
CCOC(=O)C(C)(C)Oc1ccc(Cl)cc1,outcome,[4],inactive
same,outcome,[5],inactive
same,outcome,[17],inactive
same,outcome,[14],inactive
same,outcome,[6],inactive
same,outcome,[15],inactive
same,outcome,[3],inactive
NCC1(Cc2noc(=O)[nH]2)CCCCC1,outcome,[4],inactive
O=C(O)Cc1ccccc1Nc1c(Cl)cccc1Cl,outcome,[1],inactive
same,outcome,[16],inactive
FC(F)(F)C(F)(F)C(F)(F)C(F)(F)C(F)(F)C(F)(F)CCI,outcome,[13],inactive
same,outcome,[9],inactive
same,AC50,[2],19.7 µM (active)
same,outcome,[10],inactive
same,outcome,[17],inactive
same,outcome,[6],inactive
same,outcome,[11],inactive
same,outcome,[18],inactive
CC(=O)Oc1ccccc1C(=O)O,outcome,[8],inactive
same,outcome,[2],inactive
CNC(=O)[C@H]1O[C@@H](n2cnc3c(NCc4cc(Cl)ccc4OCc4cc(C)no4)ncnc32)[C@H](O)[C@@H]1N,AC50,[1],8.35 µM (active)
same,outcome,[9],inactive
same,outcome,[2],inactive
NCCO,outcome,[13],inactive
same,outcome,[1],inactive
same,outcome,[9],inactive
same,outcome,[14],inactive
same,outcome,[6],inactive
same,outcome,[19],inactive
CC=Cc1ccc(O)c(OC)c1,outcome,[2],inactive
CC(C)c1ccc(C(=O)N=C(N)N)cc1S(C)(=O)=O,outcome,[5],inactive
same,outcome,[12],inactive
C1CCC(SSC2CCCCC2)CC1,outcome,[17],inactive
same,outcome,[19],inactive
Cc1ccc2ncccc2c1,outcome,[14],inactive
same,outcome,[11],inactive
CC1(C)CC(N=C=O)CC(C)(CN=C=O)C1 (stereo not given),AC50,[15],6.77 µM (active)
COc1cc(-c2nc(NC(=O)c3cc4cc(C)cc(C)c4n3CC(=O)O)sc2CCC2CCCCC2)c(OC)cc1Cl,AC50,[15],6.01 µM (active)
CC(=O)OC/C=C(\C)CCC=C(C)C,outcome,[19],inactive
Nc1ccc2c(c1)C(=O)c1ccccc1C2=O,outcome,[11],inactive

# — PubChem BioAssay (EPA / NIEHS)
